Molecules are shown by their SMILES. The whole screen tested about 190,000 compounds, of which about 4,100 (2.2%) were called active. Shown is part of a subset that was picked to be rich in actives. Values without a mark were called inactive.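 How the source made its calls: active means thallium flux slope and its plate-corrected score both differing from the plate sample mean at a set confidence after two filtering rounds, in either direction; inactive means the rest.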

The experiment deals with Solute carrier family 12 member 5 (Homo sapiens) (UniProt Q9H2X9). Nature of the experiment: KCC2 cotransporter modulators, thallium flux, primary screen, cell-based, HEK293 KCC2, FluoZin-2 fluorescence, MLSMR (AID 1456).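 Further: slope of fluorescence scaled to starting intensity during 10 to 20 s after thallium.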 Conditions: KCC2 cells, thallium flux FluoZin-2 fluorescence; at 10 µM.
Sequence of Solute carrier family 12 member 5 (Homo sapiens) (Q9H2X9 whole entry, looked up): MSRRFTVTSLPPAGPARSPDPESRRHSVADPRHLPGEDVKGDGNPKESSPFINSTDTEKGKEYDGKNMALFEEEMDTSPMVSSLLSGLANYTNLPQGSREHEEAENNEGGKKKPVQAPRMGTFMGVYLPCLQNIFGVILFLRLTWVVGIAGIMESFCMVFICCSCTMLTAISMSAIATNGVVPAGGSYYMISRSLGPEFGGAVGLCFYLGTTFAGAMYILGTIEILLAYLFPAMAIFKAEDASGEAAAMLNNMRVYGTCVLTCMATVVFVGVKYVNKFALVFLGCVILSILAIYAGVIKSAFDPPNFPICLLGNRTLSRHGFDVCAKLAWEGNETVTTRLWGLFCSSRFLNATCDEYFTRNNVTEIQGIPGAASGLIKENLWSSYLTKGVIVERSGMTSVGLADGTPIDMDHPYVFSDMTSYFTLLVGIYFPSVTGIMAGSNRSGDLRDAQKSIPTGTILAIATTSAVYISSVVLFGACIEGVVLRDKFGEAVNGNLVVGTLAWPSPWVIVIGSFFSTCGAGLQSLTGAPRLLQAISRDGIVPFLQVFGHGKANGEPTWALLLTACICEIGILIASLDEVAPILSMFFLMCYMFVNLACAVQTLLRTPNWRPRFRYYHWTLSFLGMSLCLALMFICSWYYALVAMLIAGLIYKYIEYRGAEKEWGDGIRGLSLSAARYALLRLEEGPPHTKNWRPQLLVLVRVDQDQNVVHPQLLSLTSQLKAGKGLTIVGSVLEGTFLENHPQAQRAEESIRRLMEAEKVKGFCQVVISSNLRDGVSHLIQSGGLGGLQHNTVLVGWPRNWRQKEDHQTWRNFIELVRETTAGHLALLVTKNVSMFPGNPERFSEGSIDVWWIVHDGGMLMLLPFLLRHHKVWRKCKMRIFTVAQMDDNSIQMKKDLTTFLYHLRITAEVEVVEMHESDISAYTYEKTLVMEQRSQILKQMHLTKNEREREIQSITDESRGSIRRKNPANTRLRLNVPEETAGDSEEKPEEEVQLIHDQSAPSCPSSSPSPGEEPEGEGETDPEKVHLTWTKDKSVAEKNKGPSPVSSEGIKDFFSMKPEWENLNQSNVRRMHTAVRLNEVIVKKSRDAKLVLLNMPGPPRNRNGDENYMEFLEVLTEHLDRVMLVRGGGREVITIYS
Turning to `CC(C)(C)NC(=O)NC(=O)COC(=O)Cc1ccc(Cl)cc1Cl`, the B-score of Tl+ flux slope (higher = more flux/activation; lower = inhibition) is 0.383.
As for `Cc1csc(NC(=S)Nc2cccc(Cl)c2)n1`, the B-score of Tl+ flux slope (higher = more flux/activation; lower = inhibition) is 63.6 (active).
Next, `COc1cccc(NC(=S)NCc2ccccn2)c1`: -0.247; `O=c1c2ccccc2cnn1Cc1n[nH]c(=S)n1-c1ccccc1F`: 0.755; `COc1ccc(NC(=O)CCN2C(=O)/C(=C/c3ccc4c(c3)OCO4)SC2=S)cc1`: -1.33.
Turning to `COc1ccc(C(=O)N/N=C2\CCS(=O)(=O)c3ccc(F)cc32)cc1OC`, the B-score of Tl+ flux slope (higher = more flux/activation; lower = inhibition) is 0.15.
In the case of `COc1ccc(N2C(=O)CC(Nc3ccc(F)cc3)C2=O)c([N+](=O)[O-])c1` (stereo not given), the B-score of Tl+ flux slope (higher = more flux/activation; lower = inhibition) is -1.31.
Next, `O=C(Nc1nc(-c2ccncc2)cs1)C1COc2ccccc2O1` (stereo not given): -0.139.
As to `O=C1/C(=C\c2ccsc2)NC(=S)N1c1ccccc1`, the B-score of Tl+ flux slope (higher = more flux/activation; lower = inhibition) was 11.5 (active).
Turning to `COCCNC(=S)N1CCN(C)CC1`, the B-score of Tl+ flux slope (higher = more flux/activation; lower = inhibition) is 1.24.
On to `S=C1Nc2cc(Cl)ccc2Sc2ccccc21`, for which the B-score of Tl+ flux slope (higher = more flux/activation; lower = inhibition) is 8.4 (active).
Turning to `O=C(Nc1ccc2oc(-c3ccc4ccccc4c3)nc2c1)c1cccs1`, the B-score of Tl+ flux slope (higher = more flux/activation; lower = inhibition) is 0.746.
On to `CCOC(=O)N1CCN(c2c(NCCN3CCN(c4ccccc4F)CC3)c(=O)c2=O)CC1`, for which the B-score of Tl+ flux slope (higher = more flux/activation; lower = inhibition) was 0.85.
For `CCCCSc1[nH]c(=O)c(C(=O)OCC)cc1C#N`, the B-score of Tl+ flux slope (higher = more flux/activation; lower = inhibition) is 13 (active).
`Nc1nc(NCC2CCCO2)nc(Nc2ccccc2F)c1[N+](=O)[O-]` (stereo not given): the B-score of Tl+ flux slope (higher = more flux/activation; lower = inhibition) was 0.249.
For the compound `O=C(Nc1nnc(CCN2CCCCC2)s1)c1cccc(Cl)c1`, the B-score of Tl+ flux slope (higher = more flux/activation; lower = inhibition) is 0.116.
Take `CCC1(C)Cc2c(sc3[nH]c(=S)n(Cc4ccccc4)c(=O)c23)CO1` (stereo not given): the B-score of Tl+ flux slope (higher = more flux/activation; lower = inhibition) is 35.8 (active).
Regarding `O=C(/C=C/c1cccc([N+](=O)[O-])c1)NCCSCc1ccco1`, the B-score of Tl+ flux slope (higher = more flux/activation; lower = inhibition) is 0.313.
For the compound `O=C(N/N=C/c1coc2ccccc2c1=O)c1cc2ccccc2o1`, the B-score of Tl+ flux slope (higher = more flux/activation; lower = inhibition) is 5.52 (active).
On to `CCC(C(=O)OCC(=O)Nc1ccc(C(=O)Nc2ccc(OC)cc2)cc1)c1ccccc1` (stereo not given), for which the B-score of Tl+ flux slope (higher = more flux/activation; lower = inhibition) was -0.012.
For the compound `COc1cc(C(F)(F)F)c(C(=O)N(C)c2ccc(Cl)cc2)cn1`, the B-score of Tl+ flux slope (higher = more flux/activation; lower = inhibition) was 0.047.
`CCn1c(CN2C(=O)CSc3ccccc32)n[nH]c1=S`: the B-score of Tl+ flux slope (higher = more flux/activation; lower = inhibition) was 0.96.
Turning to `COc1ccc(CC2(CO)CCN(Cc3cnn(C)c3)CC2)cc1`, the B-score of Tl+ flux slope (higher = more flux/activation; lower = inhibition) is 0.00537.
For `Cc1oc(C(N)=O)cc1COc1ccc(C(N)=O)cc1`, the B-score of Tl+ flux slope (higher = more flux/activation; lower = inhibition) was 2.17 (active).
For `CCOC(=O)N1CCN(CC(=O)Nc2cc(C)nn2-c2nc3ccccc3s2)CC1`, the B-score of Tl+ flux slope (higher = more flux/activation; lower = inhibition) is -0.634.
As to `O=C(NNc1cc(Cl)cc(Cl)c1)c1c(F)cccc1Cl`, the B-score of Tl+ flux slope (higher = more flux/activation; lower = inhibition) was -0.755.
For the compound `CC(C)CCN1NC2(CCC(C)CC2)NC1=S` (stereo not given), the B-score of Tl+ flux slope (higher = more flux/activation; lower = inhibition) was 1.32.
For the compound `CN(C)S(=O)(=O)c1cccc(C(=O)Nc2cccnc2)c1`, the B-score of Tl+ flux slope (higher = more flux/activation; lower = inhibition) was 0.857.
Consider `CC(=O)Nc1ccc(S(=O)(=O)NC2(C(F)(F)F)C(=O)NC(C)=C2C#N)cc1` (stereo not given), for which the B-score of Tl+ flux slope (higher = more flux/activation; lower = inhibition) was -0.983.
In the case of `N#Cc1nc(Cc2ccccc2)oc1NCCc1ccccc1`, the B-score of Tl+ flux slope (higher = more flux/activation; lower = inhibition) is -4.49 (active).
Take `O=C(Nc1ccc(S(=O)(=O)N2CCOCC2)cc1)c1ccc2ncsc2c1`: the B-score of Tl+ flux slope (higher = more flux/activation; lower = inhibition) was 0.51.
In the case of `Nc1ncc(-c2cc3ccccc3oc2=O)s1`, the B-score of Tl+ flux slope (higher = more flux/activation; lower = inhibition) is -0.488.
`CCCCn1c(=O)c(C(C)=O)c(O)c2ccccc21`: the B-score of Tl+ flux slope (higher = more flux/activation; lower = inhibition) is -0.478.
For `Cn1c(CC2Sc3ccccc3NC2=O)nnc1SCC(=O)c1ccc(Cl)cc1` (stereo not given), the B-score of Tl+ flux slope (higher = more flux/activation; lower = inhibition) was -2.19.
Regarding `Cn1nc(C(F)(F)F)c(-c2ccc(F)cc2)c1NC(=O)CSCC(=O)O`, the B-score of Tl+ flux slope (higher = more flux/activation; lower = inhibition) was 0.439.
In the case of `CCOc1ccc(NC(=O)C2CCCN(C(=O)Nc3ccccc3)C2)cc1` (stereo not given), the B-score of Tl+ flux slope (higher = more flux/activation; lower = inhibition) was -0.0798.
With `O=C(NC(=S)Nc1cccc2c(O)cccc12)c1cccc(Br)c1`, the B-score of Tl+ flux slope (higher = more flux/activation; lower = inhibition) was 1.46.
Consider `COc1ccc(-n2c(C)nc3c(cnn3-c3ccccc3)c2=O)cc1`, for which the B-score of Tl+ flux slope (higher = more flux/activation; lower = inhibition) was -0.335.
Take `Cc1cccc(OCC(=O)NC(=S)Nc2ccccc2N2CCOCC2)c1`: the B-score of Tl+ flux slope (higher = more flux/activation; lower = inhibition) was 8.7 (active).
For `COc1cc(OC)cc(C(=O)NCCSCc2ccco2)c1`, the B-score of Tl+ flux slope (higher = more flux/activation; lower = inhibition) was 2.23 (active).
`Cn1c(=O)c2c(ncn2CCc2ccccc2)n(C)c1=O`: the B-score of Tl+ flux slope (higher = more flux/activation; lower = inhibition) was -0.25.
Next, `O=C(Nc1nnc(-c2ccc(Cl)cc2)o1)c1ccccc1Br`: 35.2 (active); `COC(=O)c1ccc(S(=O)(=O)NCc2ccccc2)n1C`: -0.343; `CCOC(=O)C1C(c2ccc(Cl)cc2)NC(=S)NC1(O)C(F)(F)F` (stereo not given): 1.75.
Consider `O=C(NN=C1CCC(=NNC(=O)c2cccnc2)CC1)c1cccnc1`, for which the B-score of Tl+ flux slope (higher = more flux/activation; lower = inhibition) is 0.0392.
Regarding `O=C(Nc1cccc(Cl)c1)Nc1nnc(-c2ccccc2)o1`, the B-score of Tl+ flux slope (higher = more flux/activation; lower = inhibition) was 3.17.
Regarding `CCOC(=O)c1cc2cc(-c3c(C(=O)OCC)oc4cc(O)cc(O)c4c3=O)ccc2o1`, the B-score of Tl+ flux slope (higher = more flux/activation; lower = inhibition) is -1.36.
Turning to `CCn1c(-c2ccncc2)n[nH]c1=S`, the B-score of Tl+ flux slope (higher = more flux/activation; lower = inhibition) is -0.798.
Regarding `O=C(c1ccc(OC2CCN(C(=O)c3cccnc3)CC2)cc1)N1CCCCCC1`, the B-score of Tl+ flux slope (higher = more flux/activation; lower = inhibition) is 0.182.
As for `COC(=O)CNC(=O)c1ccccc1[N+](=O)[O-]`, the B-score of Tl+ flux slope (higher = more flux/activation; lower = inhibition) is 0.532.

These data come from PubChem BioAssay AID1456 (Vanderbilt High Throughput Screening Facility, 2008).
